Luc counter: blocks Kinase-Glo luciferase, a counter-screen artifact; Q27757; Kinase-Glo luciferase, ATP luminescence, 8 min; Potency, µM (top dose mostly 38.3 µM), inactives show at the highest dose activity change, negative = inhibition, hits mostly inhibitors; 200,000 tested, 0.28% active; AID 1379; further: nearly all actives have a fitted effect of over 60% in size
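Luminescence was the read-out, taken after 8-minute incubation at ambient temperature. Luciferase turned over luciferin with 10 uM ATP in imidazole pH 7.2 buffer containing KCl, MgCl2, Tween 20 and BSA.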
VP16 counter: counter-screen for ROR gamma inhibitors: Gal4-VP16 reporter | Drosophila S2 Gal4-VP16 UAS-luciferase, luminescence, 20 h | Potency, µM (series often up to 53.6 µM), for inactives: at the highest dose activity, negative = inhibition, usual class: inhibitors | 310,000 tested, 3.5% active | AID 2546;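 further: Gal4-VP16 expression switched on by copper sulfate through the metallothionein promoter; nearly all actives have a fitted effect of over 50% in size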
RORg inh: inhibitors of mouse ROR gamma transcriptional activity | Drosophila S2 Gal4-RORgamma UAS-luciferase reporter, 20 h | AID 2551 | 310,000 tested, 5.4% active | P51450 | Potency, µM (highest dose often 53.6 µM), inactives show top-dose activity change, negative = inhibition, most hits filed as inhibitors; further: nearly all actives have a fitted effect of over 60% in size
Target sequence (P51450 whole entry, looked up, the tested form may be a part): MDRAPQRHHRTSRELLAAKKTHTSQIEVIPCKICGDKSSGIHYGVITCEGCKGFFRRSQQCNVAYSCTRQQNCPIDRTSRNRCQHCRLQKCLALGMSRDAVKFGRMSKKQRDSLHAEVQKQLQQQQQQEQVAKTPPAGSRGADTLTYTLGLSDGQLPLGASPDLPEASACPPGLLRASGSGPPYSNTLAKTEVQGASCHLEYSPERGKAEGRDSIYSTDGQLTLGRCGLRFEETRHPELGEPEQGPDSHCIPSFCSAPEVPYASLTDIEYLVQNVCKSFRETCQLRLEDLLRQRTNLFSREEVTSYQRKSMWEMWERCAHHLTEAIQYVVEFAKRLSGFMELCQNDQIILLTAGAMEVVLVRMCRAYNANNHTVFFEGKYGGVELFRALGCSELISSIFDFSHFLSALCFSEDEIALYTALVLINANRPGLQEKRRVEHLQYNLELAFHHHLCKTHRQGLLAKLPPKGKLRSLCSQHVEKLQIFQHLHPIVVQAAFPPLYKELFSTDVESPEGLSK
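Drosophila S2 cells stably expressing Gal4-DBD/mouse RORγ fusion under metallothionein promoter plus UAS-luciferase; compound 1 h, then 700 uM CuSO4 induction for 20 h at ambient temperature; inhibition read as reduced luminescence.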
* hit, by the source's call; [ ] = dose if it differs, or a comment. Only some compounds are listed: those with a hit (about 6.2% of all), similar ones and a draw of the others. The call rests on the fitted dose curve; in most records, active means well fitted curve in the direction sought with a large enough effect; inconclusive means small, poorly fitted or top-dose-only effect, or another doubt; inactive means no such curve, though single readings can be large; an effect the other way counts as inactive or inconclusive. On the % scale 0 is the no-effect control and ±100 the full control effect; potency means the concentration at half of the fitted maximal effect.

Screening Cc1ccc(Nc2c(-c3ccccc3O)nc3cnccn23)cc1 returned Luc counter -2%, VP16 counter inconclusive and RORg inh inconclusive.
Screening CCN(CC)S(=O)(=O)c1cccc(C(=O)N/N=C/c2ccccc2OCC(=O)O)c1 returned Luc counter 4%, VP16 counter 8% and RORg inh 11%.
COc1ccc(-c2nnc(NC(=O)c3ccc(S(=O)(=O)N(C)CC4CCCO4)cc3)o2)c(OC)c1 (stereo not given) was read as VP16 counter 1µM* and RORg inh 0.71µM*.
For CC12CC(c3ccccc3O1)N(C(=O)c1ccco1)C(=S)N2c1ccc(F)cc1 (stereo not given) the results were Luc counter 0%, VP16 counter inconclusive and RORg inh 10µM*.
COc1ccc(NC(=O)c2nc[nH]c2C(=O)N[C@@H](CC(C)C)C(=O)OC(C)(C)C)cc1 was read as VP16 counter 16µM* and RORg inh 5.6µM*.
Screening COc1ccc2nc(N/C(N)=N/C(=S)Nc3ccccc3)nc(C)c2c1 returned Luc counter 10%, VP16 counter 4.5µM* and RORg inh 0.79µM*.
Screening O=C(Nc1cccc(S(=O)(=O)Nc2ccccc2Cl)c1)c1ccc(N2CCCC2)c([N+](=O)[O-])c1 returned Luc counter 7%, VP16 counter -9% and RORg inh inconclusive.
For CCOC(=S)SCC(=O)N1CCc2ccccc2C1C1C(=O)CCCC1=O (stereo not given) the results were Luc counter 1%, VP16 counter -15% and RORg inh -10%.
CC(NS(=O)(=O)c1ccc(Cl)cc1)C(=O)N1CCOCC1 (stereo not given) was read as VP16 counter -6% and RORg inh -9%.
For COc1ccccc1NC(=O)Cc1noc(CN(C)Cc2cccs2)n1 the results were Luc counter 1%, VP16 counter -10% and RORg inh -3%.
COc1cccc(CN(C)C(=O)CCc2nnc(-c3ccsc3)o2)c1 was read as Luc counter -3%, VP16 counter -10% and RORg inh -20%.
`CC(C)C[C@H](NC(=O)c1[nH]cnc1C(=O)N[C@@H](Cc1ccccc1)C(=O)OC(C)(C)C)C(=O)OCc1ccccc1` gave VP16 counter inconclusive and RORg inh 7.9µM*.
`CCn1c(C)cc(C=C2C(=O)c3ccccc3C2=O)c1C` gave Luc counter -21%, VP16 counter -42% and RORg inh 11µM*.
For O=C(NN=C1CCCCCC1)c1c[nH]c2ccccc12 the results were Luc counter -1%, VP16 counter -12% and RORg inh -39%.
Screening COc1cccc(NC(=O)CC(=O)c2ccccc2)c1 returned VP16 counter 9% and RORg inh 0%.
Cn1cnc2c(N/N=C/c3cccs3)ncnc21 was read as VP16 counter inconclusive and RORg inh -28%.
For CC(=O)NC(=S)Nc1ccc(S(=O)(=O)N2CCOCC2)cc1 the results were Luc counter 2%, VP16 counter -3% and RORg inh 23%.
O=C(Nc1ccc(CN2CCOCC2)cc1)c1ccc(Cl)cc1Cl was read as VP16 counter 2% and RORg inh -13%.
`C/C(CCc1ccc2c(c1)OCO2)=N\NC(=S)NC(C)C` gave Luc counter -2%, VP16 counter 4.5µM* and RORg inh 2.2µM*.
Screening Cc1cc(C(=O)NC2CCCc3c2cnn3-c2ccccc2F)nc(C)n1 (stereo not given) returned VP16 counter -9% and RORg inh -1%.
COc1ccc(Cl)cc1NC(=S)NCCc1c[nH]c2ccccc12 was read as Luc counter 2%, VP16 counter 7.1µM* and RORg inh 5.6µM*.
COc1ccc(OCc2nnc(SCC(=O)Nc3ccccc3C#N)o2)cc1 was read as VP16 counter 2% and RORg inh -39%.
Screening CNC(=S)N/N=C(\C)c1ccc(C)c(C)c1 returned Luc counter 2%, VP16 counter 5µM* and RORg inh 1.8µM*.
For CN(C)C=NC(=O)c1[nH]c2ccc(Cl)cc2c1-c1ccccc1 the results were VP16 counter 1% and RORg inh 6%.
COc1ccc(Cc2nc3ccccc3n2CC(=O)N/N=C/c2ccc(O)cc2)cc1OC was read as VP16 counter -5% and RORg inh 11%.
`CC(NC(=O)NC1CCCCC1)C(c1cccs1)N1CCN(Cc2ccccc2)CC1` (stereo not given) gave Luc counter -1%, VP16 counter -18% and RORg inh -15%.
COC(=O)c1ccc(Oc2ccc(C(C)(C)C)cc2)c([N+](=O)[O-])c1 was read as Luc counter -3%, VP16 counter -6% and RORg inh inconclusive.
Screening COCCCC1CCN(C(=O)CCc2nnc(CCCCc3ccccc3)o2)CC1 returned Luc counter 2%, VP16 counter -17% and RORg inh inconclusive.
For CCC(C)Nc1nc2c(c(=O)n(C)c(=O)n2C)n1Cc1ccc(Cl)cc1 (stereo not given) the results were VP16 counter -5% and RORg inh 27%.
For COC(=O)Cc1c(C)c2ccc(OCC(=O)N3CCC(C)CC3)c(C)c2oc1=O the results were VP16 counter 2% and RORg inh -26%.
Cc1cccc(NC(=S)Nc2cccc(C(F)(F)F)c2)n1 was read as Luc counter 0%, VP16 counter inconclusive and RORg inh 1µM*.
Cc1ccc(S(=O)(=O)N(Cc2n[nH]c(=S)n2-c2ccccc2)c2ccccc2)cc1 was read as VP16 counter -4% and RORg inh inconclusive.
Screening Cc1ccc(NC(=O)CCn2cc(C(F)(F)F)ccc2=O)cc1 returned VP16 counter 10% and RORg inh 4%.
`C/C(=N\NC(=S)NC(C)C)c1cccc([N+](=O)[O-])c1` gave Luc counter -3%, VP16 counter 4µM* and RORg inh 1.3µM*.
`CNC(=O)[C@]1(C(F)(F)F)C[C@H](CCC2CCCCC2)CCCO1` gave VP16 counter -19% and RORg inh 7%.
`CC(C)OC(=O)CC1C(=O)NCCN1C(=S)NC(=O)c1ccc(F)cc1` (stereo not given) gave Luc counter 4%, VP16 counter 8.9µM* and RORg inh 3.2µM*.
CCN(CC)C(=O)Cn1cc(S(=O)(=O)CC(=O)Nc2cc(OC)ccc2OC)c2ccccc21 was read as VP16 counter -10% and RORg inh 1%.
`CCC(=O)NC(=S)NNC(=O)c1ccccc1[N+](=O)[O-]` gave Luc counter 0%, VP16 counter -15% and RORg inh 18µM*.
`O=c1cc(-c2ccc(O)cc2)oc2ccccc12` gave Luc counter -2%, VP16 counter 0% and RORg inh 10%.
For Cc1nc2ccccn2c1C(=O)N/N=C/c1ccc([N+](=O)[O-])cc1 the results were VP16 counter 5% and RORg inh 6%.
`CCOc1ccc(S(=O)(=O)Nc2ccc3c(c2)n(C)c(=O)n3C)cc1` gave VP16 counter 0.1µM* and RORg inh inconclusive.
Screening O=[N+]([O-])c1ccc(CN2CCN(c3ccc4ccccc4n3)CC2)cc1 returned Luc counter 0%, VP16 counter -4% and RORg inh 13%.
For Nc1ncn(C2C[C@H](O)[C@@H](CO)O2)c(=O)n1 (stereo not given in full) the results were VP16 counter -6% and RORg inh 0%[10 µM].

Bioassay records as filed in PubChem.
